# Measured values as given in PubChem BioAssay (NCATS).
# Several values for one entry are separate records, joined by “and”; a condition that tells them apart may be missing. Equal entries are not always repeated. Unmarked numbers belong to inactive results. Records with an inconclusive call do not appear. A call without a number means that no potency is given here. Some compounds were tested as several samples or in several runs, with calls that do not always agree. Activity calls are given as the source filed them. Unless noted, calls come from the whole dose curve; as a rule, active = well fitted curve in the direction sought with a large enough effect; inconclusive = small, poorly fitted or top-dose-only effect, or another doubt; inactive = no such curve, though single readings can be large; an effect the other way counts as inactive or inconclusive.
# Legend:
# HeLa = test: Primary qHTS to identify gynecologic anti-cancer compounds using libraries of approved drugs and bioactive compounds (AID 1345084); settings: Gynecologic cancer cell panel viability, ATPlite luminescence, 48 h; series mostly up to 57.5 µM; note: nearly all actives have a fitted effect of over 55% in size; note: potency is the fitted concentration of half-maximal effect
# How it was run: (§1)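 Measured: luminescence after ATPlite addition (15 min, RT). Exposure: 48 h, 37 C, 5% CO2.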
# Hek293T = test: as above; settings: Gynecologic cancer cell panel viability, ATPlite luminescence, 48 h, control line for the selectivity index; series mostly up to 57.5 µM
# How it was run: as §1
# JEG-3 = test: as above; settings: Gynecologic cancer cell panel viability, ATPlite luminescence, 48 h; series mostly up to 57.5 µM
# How it was run: as §1
# OV90 = test: as above; settings: Gynecologic cancer cell panel viability, ATPlite luminescence, 48 h; series mostly up to 57.5 µM
# How it was run: as §1
# PA-1 = test: as above; settings: Gynecologic cancer cell panel viability, ATPlite luminescence, 48 h; series mostly up to 57.5 µM
# How it was run: as §1
# SKOV3 = test: as above; settings: Gynecologic cancer cell panel viability, ATPlite luminescence, 48 h; series mostly up to 57.5 µM
# How it was run: as §1
# Tov-21-G = test: as above; settings: Gynecologic cancer cell panel viability, ATPlite luminescence, 48 h; series mostly up to 57.5 µM
# How it was run: as §1
# Tov112D = test: as above; settings: Gynecologic cancer cell panel viability, ATPlite luminescence, 48 h; series mostly up to 57.5 µM
# How it was run: as §1
# [1] = Drug repurposing screens with cells derived from glioblastoma tumor samples (AID 1345199); settings: GBM patient neurospheres viability, ATP luminescence, 48 h; note: nearly all actives have a fitted effect of over 40% in size; note: potency is the fitted concentration of half-maximal effect
# How it was run: (§2)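 Primary testing used CD133+ neurospheres from four GBM patients, seven concentrations, 48 h exposure and ATP-based viability; confirmation added three slower-growing patient lines.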
# astro = test: as above; settings: viability, ATP luminescence, 48 h; series mostly up to 45.9 µM
# How it was run: as §2
# [2] = target: Nuclear receptor subfamily 1 group I member 2 (Rattus norvegicus) (UniProt Q9R1A7); test: qHTS assay for small molecule activators of the rat pregnane X receptor (rPXR) signaling pathway (AID 651751; call rule not given here); settings: rPXR reporter cells, luciferase (One-Glo), 24 h
# [3] = qHTS assay for small molecule activators of the human pregnane X receptor (PXR) signaling pathway (AID 720659; call rule not given here)
# [4] = at 45.9 µM (top of the series), tumour line B
# [5] = at 45.9 µM (top of the series), tumour line D
# [6] = at 46 µM (top of the series), tumour line A
# [7] = at 46.1 µM (top of the series), tumour line C
# Nuclear receptor subfamily 1 group I member 2 (Rattus norvegicus), sequence (Q9R1A7 whole entry, looked up): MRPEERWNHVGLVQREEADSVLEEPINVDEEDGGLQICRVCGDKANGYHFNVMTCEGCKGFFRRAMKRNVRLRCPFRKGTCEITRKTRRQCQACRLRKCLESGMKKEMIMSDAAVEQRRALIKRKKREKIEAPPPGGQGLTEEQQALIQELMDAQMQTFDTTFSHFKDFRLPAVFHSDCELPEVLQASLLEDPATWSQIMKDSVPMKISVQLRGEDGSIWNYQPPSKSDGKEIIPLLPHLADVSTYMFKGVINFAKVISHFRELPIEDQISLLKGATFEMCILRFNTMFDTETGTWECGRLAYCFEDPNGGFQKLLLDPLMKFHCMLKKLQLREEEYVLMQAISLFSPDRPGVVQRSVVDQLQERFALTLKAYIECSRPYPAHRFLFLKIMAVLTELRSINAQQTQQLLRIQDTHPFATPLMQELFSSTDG
Structure (SMILES),Potency (HeLa),Potency (Hek293T),Potency (JEG-3),Potency (OV90),Potency (PA-1),Potency (SKOV3),Potency (Tov-21-G),Potency (Tov112D),"activity, negative = cell killing [1, 4]","activity, negative = cell killing [1, 5]","activity, negative = cell killing [1, 6] [%]","activity, negative = cell killing [1, 7]",Potency (astro),Potency ([1]; tumour line A),max response [2] [%],outcome [3]
OCCn1cc(-c2cnc3nnn(Cc4ccc5ncccc5c4)c3n2)cn1,inactive,inactive,inactive,inactive,inactive,inactive,inactive,inactive,,,,,,,,
CNCc1ccc(-c2[nH]c3cc(F)cc4c3c2CCNC4=O)cc1,inactive,inactive,inactive,inactive,inactive,inactive,inactive,inactive,,,,,,,,
N[C@@H]1CONC1=O,inactive,inactive,inactive,inactive,inactive,inactive,inactive,inactive,-2.69%,4.98%,-17.4,-0.848%,inactive,,,
COc1cc2nccc(Oc3ccc(NC(=O)NC4CC4)c(Cl)c3)c2cc1C(N)=O,inactive,inactive,inactive,inactive,inactive,inactive,inactive,inactive,,,,,,,,
CS(=O)(=O)c1ccc(C(=O)Nc2ccc(Cl)c(-c3ccccn3)c2)c(Cl)c1,inactive,inactive,inactive,inactive,inactive,inactive,inactive,inactive,,,,,,,,
CCCc1nn(C)c2c(=O)[nH]c(-c3cc(S(=O)(=O)N4CCN(C)CC4)ccc3OCC)nc12,inactive,inactive,inactive,inactive,inactive,inactive,inactive,inactive,-8.65%,-23.3%,,12.9%,inactive,22.4 µM (active),,
CC(C[N+](C)(C)C)OC(N)=O (configuration not stated),inactive,inactive,inactive,inactive,inactive,inactive,inactive,inactive,-0.814%,5.66%,-20.4,5.23%,inactive,,,
Cc1ccnc(NS(=O)(=O)c2ccc(NC(=O)Nc3ccc(S(=O)(=O)Nc4nccc(C)n4)cc3)cc2)n1,inactive,inactive,inactive,inactive,inactive,inactive,inactive,inactive,,,,,,,,
Cc1n[nH]c(C)c1Cc1sc2c(c1C(=O)N1C[C@H](O)CO1)c(=O)n(C)c(=O)n2CC(C)C,inactive,inactive,inactive,inactive,inactive,inactive,inactive,inactive,,,,,,,,
CC(C)NCC(O)COc1ccc(COCCOC(C)C)cc1 (configuration not stated),inactive,inactive,inactive,inactive,inactive,inactive,inactive,inactive,-9.69% and -16.2%,1.75% and -24.1%,,-2.09% and 0.649%,inactive,11.2 µM (active),,
Clc1cccc(Cl)c1NC1=NCCN1,inactive,inactive,inactive,inactive,inactive,inactive,inactive,inactive,5.06%,-7.27%,-29.3,0.125%,inactive,,,
NC[C@H](O)c1ccc(O)c(O)c1,inactive,inactive,inactive,inactive,inactive,inactive,inactive,inactive,-10.5%,-7.44%,-26.2,-17.3%,inactive,,2.15,inactive
C[C@H](NC(=O)Cc1cc(F)cc(F)c1)C(=O)N[C@@H]1C(=O)N(C)c2ccccc2-c2ccccc21,inactive,inactive,inactive,inactive,inactive,inactive,inactive,inactive,,,,,,,,
COc1cc(Oc2ccnc3cc(OC)c(OC)cc23)ccc1NC(=O)NC(C)c1nccs1 (configuration not stated),inactive,inactive,inactive,inactive,inactive,inactive,inactive,inactive,,,,,,,,
O=C1CCC(N2C(=O)c3ccccc3C2=O)C(=O)N1 (configuration not stated),inactive,inactive,inactive,inactive,inactive,inactive,inactive,inactive,-4.2%,-2.61%,-6.31,3.21%,inactive,,1.73,inactive
CCC(C)n1ncn(-c2ccc(N3CCN(c4ccc(OC[C@H]5CO[C@](Cn6cncn6)(c6ccc(Cl)cc6Cl)O5)cc4)CC3)cc2)c1=O (some centres not stated),inactive,inactive,inactive,inactive,inactive,inactive,inactive,inactive,,,,,,,,
CCc1ccc(CCOc2ccc(CC3SC(=O)NC3=O)cc2)nc1 (configuration not stated),inactive,inactive,inactive,inactive,inactive,inactive,inactive,inactive,-10.3%,-17.6%,,,,,,
COc1cc(F)c(F)c(Nc2ccc(I)cc2F)c1NS(=O)(=O)C1(C[C@H](O)CO)CC1,inactive,inactive,inactive,2.51 µM (active),inactive,inactive,,,,,,,,,,
Cc1cnc(NC(=O)C2=C(O)c3ccccc3S(=O)(=O)N2C)s1,inactive,inactive,inactive,inactive,inactive,inactive,inactive,inactive,,,,,inactive,,,
